Test results published in PubChem BioAssay (EPA / NIEHS).
Activity calls are given as the source filed them. Rule for the calls: active = hit-call score of the fitted dose curve at least 0.9, where 1 is the maximum; inactive = score below 0.9.

Experiment: CCTE_Shafer_MEA_acute_burst_percentage_mean: CCTE's Neural Acute Assay for Percentage of Spikes in a Burst, Shafer Lab (AID 2284017);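 for AC50: curve fitted for loss of signal so potency reflects decreased burst percentage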
In short: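 Well-level mean burst percentage from a 40-min recording after compound (0.03-40 uM) expressed as percent change from a 40-min baseline at 37C. Cultures: primary rat cortical neurons on MEA, dosed on DIV 13 or 15; fitted downward relative to DMSO.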

outcome, inactive:
OCC(CO)n1cnc(-c2ccc(F)cc2)c1-c1ccnc(Oc2ccccc2)n1
CC(C)COC(=O)CCCCC(=O)OCC(C)C
CC1=C(C)S(=O)(=O)CCS1(=O)=O
O=C(O)CN(CC(=O)O)CC(=O)O
CCc1cc(C2=C(C(=O)O)N(c3ccccc3C(F)(F)F)S(=O)(=O)c3ccccc32)cc2c1OCO2
CCCCC(CC)COP(=O)(OCC(CC)CCCC)OCC(CC)CCCC (centres undefined)

AC50, active:
Cc1c(C)c2c(c(C)c1O)CCC(C)(COc1ccc(CC3SC(=O)NC3=O)cc1)O2 (centres undefined) 32.9 µM
NC(=Nc1ccccc1)Nc1ccccc1 29.5 µM
CN(C)C(=O)NC1(c2ccccc2)CCN(CCC[C@]2(c3ccc(Cl)c(Cl)c3)CCCN(C(=O)c3ccccc3)C2)CC1 7.4 µM
CSc1ccc(Oc2ccc(S(N)(=O)=O)cc2CN(C)C)cc1C 31.8 µM
Cc1cc(Cc2ccc(N)c(C)c2)ccc1N 30 µM
CCN(CC)CCOc1ccc(C(=C(Cl)c2ccccc2)c2ccccc2)cc1 20 µM
COc1ccc(OC(F)(F)F)cc1CN[C@H]1CCCN[C@H]1c1ccccc1 4.59 µM
Cc1ccc(C(C)(C)C)c(O)c1 29.9 µM
CN(C)CCCN1c2ccccc2Sc2ccc(Cl)cc21 33.2 µM

Experiment: CCTE_Shafer_MEA_acute_burst_percentage_std: CCTE's Neural Acute Assay for Standard Deviation of Burst Percentage, Shafer Lab (AID 2284018);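 note: fitted in the negative direction so actives lower burst percentage SD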
In short: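 Value is percent change from baseline in the across-electrode SD of spikes-in-bursts percentage, wells with >/= 10 active electrodes. Acute 40-min exposure to 0.03-40 uM on DIV 13 or 15 rat cortical cultures, recorded at 37 C after 40-min baseline.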

outcome, inactive:
OCC(CO)n1cnc(-c2ccc(F)cc2)c1-c1ccnc(Oc2ccccc2)n1
CC(C)COC(=O)CCCCC(=O)OCC(C)C
NC(=Nc1ccccc1)Nc1ccccc1
Cc1cc(Cc2ccc(N)c(C)c2)ccc1N
CC1=C(C)S(=O)(=O)CCS1(=O)=O
O=C(O)CN(CC(=O)O)CC(=O)O
Cc1ccc(C(C)(C)C)c(O)c1
CCc1cc(C2=C(C(=O)O)N(c3ccccc3C(F)(F)F)S(=O)(=O)c3ccccc32)cc2c1OCO2
CCCCC(CC)COP(=O)(OCC(CC)CCCC)OCC(CC)CCCC (centres undefined)

AC50, active:
Cc1c(C)c2c(c(C)c1O)CCC(C)(COc1ccc(CC3SC(=O)NC3=O)cc1)O2 (centres undefined) 33.1 µM
CN(C)C(=O)NC1(c2ccccc2)CCN(CCC[C@]2(c3ccc(Cl)c(Cl)c3)CCCN(C(=O)c3ccccc3)C2)CC1 1.83 µM
CSc1ccc(Oc2ccc(S(N)(=O)=O)cc2CN(C)C)cc1C 32.1 µM
CCN(CC)CCOc1ccc(C(=C(Cl)c2ccccc2)c2ccccc2)cc1 29.1 µM
COc1ccc(OC(F)(F)F)cc1CN[C@H]1CCCN[C@H]1c1ccccc1 4.15 µM
CN(C)CCCN1c2ccccc2Sc2ccc(Cl)cc21 31.6 µM

Experiment: CCTE_Shafer_MEA_acute_per_network_burst_spike_number_mean: CCTE's Neural Acute Assay for Average Number of Spikes in a Network Burst, Shafer Lab (AID 2284019);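 for AC50: curve fitted for loss of signal so actives reduce spikes per network burst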
In short: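 Percent change from baseline in mean spikes per network burst, spikes detected at 8x rms noise. Each compound at 0.03-40 uM in at least three wells of rat cortical cultures, recorded 40 min before and 40 min during exposure.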

outcome, inactive:
OCC(CO)n1cnc(-c2ccc(F)cc2)c1-c1ccnc(Oc2ccccc2)n1
CC(C)COC(=O)CCCCC(=O)OCC(C)C
NC(=Nc1ccccc1)Nc1ccccc1
CN(C)C(=O)NC1(c2ccccc2)CCN(CCC[C@]2(c3ccc(Cl)c(Cl)c3)CCCN(C(=O)c3ccccc3)C2)CC1
CSc1ccc(Oc2ccc(S(N)(=O)=O)cc2CN(C)C)cc1C
Cc1cc(Cc2ccc(N)c(C)c2)ccc1N
CC1=C(C)S(=O)(=O)CCS1(=O)=O
CCN(CC)CCOc1ccc(C(=C(Cl)c2ccccc2)c2ccccc2)cc1
O=C(O)CN(CC(=O)O)CC(=O)O
Cc1ccc(C(C)(C)C)c(O)c1
CN(C)CCCN1c2ccccc2Sc2ccc(Cl)cc21
CCc1cc(C2=C(C(=O)O)N(c3ccccc3C(F)(F)F)S(=O)(=O)c3ccccc32)cc2c1OCO2
CCCCC(CC)COP(=O)(OCC(CC)CCCC)OCC(CC)CCCC (centres undefined)

AC50, active:
Cc1c(C)c2c(c(C)c1O)CCC(C)(COc1ccc(CC3SC(=O)NC3=O)cc1)O2 (centres undefined) 3.02 µM
COc1ccc(OC(F)(F)F)cc1CN[C@H]1CCCN[C@H]1c1ccccc1 2.07 µM

Experiment: CCTE_Shafer_MEA_acute_per_network_burst_spike_number_std: CCTE's Neural Acute Assay for Standard Deviation of Number of Spikes in a Network Burst, Shafer Lab (AID 2284020);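 note: fitted for decrease in spike-number SD versus DMSO so actives lower it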
In short: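 Endpoint: percent change from 40 min baseline in standard deviation of spikes per network burst, after 40 min compound exposure (0.03-40 uM, 37 C). Cortical rat neurons on MEA at DIV 13 or 15; spikes detected at 8x rms noise, 300-5000 Hz band-pass.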

outcome, inactive:
OCC(CO)n1cnc(-c2ccc(F)cc2)c1-c1ccnc(Oc2ccccc2)n1
CC(C)COC(=O)CCCCC(=O)OCC(C)C
NC(=Nc1ccccc1)Nc1ccccc1
CSc1ccc(Oc2ccc(S(N)(=O)=O)cc2CN(C)C)cc1C
CC1=C(C)S(=O)(=O)CCS1(=O)=O
CCN(CC)CCOc1ccc(C(=C(Cl)c2ccccc2)c2ccccc2)cc1
O=C(O)CN(CC(=O)O)CC(=O)O
Cc1ccc(C(C)(C)C)c(O)c1
CN(C)CCCN1c2ccccc2Sc2ccc(Cl)cc21
CCCCC(CC)COP(=O)(OCC(CC)CCCC)OCC(CC)CCCC (centres undefined)

AC50, active:
Cc1c(C)c2c(c(C)c1O)CCC(C)(COc1ccc(CC3SC(=O)NC3=O)cc1)O2 (centres undefined) 0.517 µM
CN(C)C(=O)NC1(c2ccccc2)CCN(CCC[C@]2(c3ccc(Cl)c(Cl)c3)CCCN(C(=O)c3ccccc3)C2)CC1 7.62 µM
Cc1cc(Cc2ccc(N)c(C)c2)ccc1N 20 µM
COc1ccc(OC(F)(F)F)cc1CN[C@H]1CCCN[C@H]1c1ccccc1 2.75 µM
